Each structure is given as a SMILES string. Results filed as inconclusive are left out. Calls of active or inactive are those of the source. The call rests on the fitted dose curve; in most records, active means well fitted curve in the direction sought with a large enough effect; inconclusive means small, poorly fitted or top-dose-only effect, or another doubt; inactive means no such curve, though single readings can be large; an effect the other way counts as inactive or inconclusive.

Assay [1] has as its system Zika virus NS2B-NS3 protease (linked construct). Briefly: Primary screen NINDS Rhodamine qHTS for Zika virus inhibitors (AID 1347160). Further: nearly all actives have a fitted effect of over 55% in size. To be noted: purified NS2B-NS3 protease, Rhodamine110 substrate fluorescence; series mostly up to 57.1 µM. The method in brief:
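In 10 mM Tris-HCl pH 8.0 containing 0.01% Tween 20, linked NS2B-NS3 protease (25 nM final) is exposed to test compounds for 15 min. Cleavage of 1.5 microM Rhodamine110 substrate is tracked by fluorescence over 15 min.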
For orientation: qHTS replaces the single test concentration by a dilution series.

The nature of assay [2]: qHTS to identify inhibitors of the type 1 interferon - major histocompatibility complex class I in skeletal muscle: primary screen against the NCATS Mechanism Interrogation Plate v5.0 (MIPE) Libary (AID 1347411). Further: nearly all actives have a fitted effect of over 65% in size. Further: potency means the concentration at half of the fitted maximal effect. To be noted: iHSKM cells + IFN-b, HiBiT-tagged MHC-I luminescence, 24 h; series mostly up to 45.8 µM. The procedure, abridged:
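Immortalized human C25cl48 myoblasts with HiBit knocked into endogenous HLA-B*08:01 were stimulated with 4.0 ng/ml IFN-beta and exposed to compounds (11-point 1:3 titration, top 46 uM final) for 24 hrs at 37 C; HiBiT lytic luminescence measured.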

Assay [3] can be described thus: qHTS to identify inhibitors of the type 1 interferon - major histocompatibility complex class I in skeletal muscle: primary screen against the NCATS Pharmaceutical Collection (AID 1347407). To be noted: human skeletal muscle cells, IFN-b-induced MHC-I HiBiT luminescence, 24 h; series mostly up to 45.9 µM. The procedure, abridged: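 Immortalized human myoblasts (C25cl48) with HiBiT knocked into endogenous HLA-B*08:01 were stimulated with 4 ng/ml IFN-beta and treated with compounds (8-point, 1:5, top 46 uM final) for 24 h at 37 C; HiBiT lytic luminescence read.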

The target in assay [4] is Protein phosphatase 1D (Homo sapiens) (UniProt O15297). Briefly: RapidFire Mass Spectrometry qHTS Assay for Modulators of WT P53-Induced Phosphatase 1 (WIP1) (AID 1347424).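 Further: amount of dephosphorylated VEPPL-S-QETFS peptide product formed by WIP1.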 Further: potency means the concentration at half of the fitted maximal effect. The settings on record: WIP1 dephosphorylation of phosphopeptide, RapidFire MS; series mostly up to 63 µM. The procedure, abridged:
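10 nM WIP1 preincubated with compounds 1 hr at room temperature in pH 7.5 Tris buffer with 30 mM MgCl2, 1 mM TCEP; 2 uM VEPPL-pS-QETFS phosphopeptide for 5 min, formic acid quench; dephosphorylated product quantified by RapidFire MS against labelled standard.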

Assay [5] shares this target. Briefly: Rhodamine-PBP qHTS Assay for Modulators of WT P53-Induced Phosphatase 1 (WIP1) (AID 1347425). To be noted: recombinant WIP1, Rhodamine-PBP phosphate fluorescence, real-time; series mostly up to 57.5 µM. The method in brief: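 The read-out is the change in Rhodamine-PBP fluorescence (f1 - f0, ex 525/em 598 nm) as Pi is released, read each minute for 11 min. Final reaction: 5 nM WIP1, 10 uM phosphopeptide VEPPL-pS-QETFS, 10 uM Rh-PBP, 50 mM Tris-HCl pH 7.5, 30 mM MgCl2. Compound was preincubated with enzyme for 1 hour at room temperature.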

Assay [6] can be described thus: Primary qHTS for inhibitors of La Crosse Virus (LACV) - induced cell death in SH-SY5Y cells (AID 1508616).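 Further: top concentration of the series differs between compounds; higher means more rescue of cells from virus-induced death.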 The settings on record: SH-SY5Y LACV cytopathicity rescue, ATP luminescence, 6 d; series mostly up to 4.29 µM. The method in brief:
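Luminescent ATP readout (ATPLite 1step, 5 min room temperature) measured rescue from LACV-induced death after 6 days of infection at 0.01 MOI; normalized to infected DMSO wells and uninfected DMSO wells.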

A short description of assay [7]: Confirmatory screen NINDS Rhodamine qHTS for Zika virus inhibitors (AID 1347161). Further: nearly all actives have a fitted effect of over 60% in size. Further: potency means the concentration at half of the fitted maximal effect. The settings on record: purified enzyme assay, Rhodamine110 substrate fluorescence, 15 min; series mostly up to 114 µM. The procedure, abridged:
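qHTS dose-response: 25 nM linked protease, pH 8.0 Tris/Tween buffer, cpd titration, 15 min RT preinc, 1.5 microM Rhod110 peptide, 15 min reaction (~15% conversion), Ex480/Em540; 4-parameter Hill fit.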

Assay [8] relates to Zika virus NS2B-NS3 protease (linked). Briefly: 384 well plate NINDS AMC confirmatory qHTS for Zika virus inhibitors (AID 1347163). Further: nearly all actives have a fitted effect of over 50% in size. Further: potency means the concentration at half of the fitted maximal effect. To be noted: Recombinant NS2B-NS3 protease, Ac-VKTGKR-AMC fluorescence; series mostly up to 100 µM. The method in brief: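 Linked protease 5/30/60 nM final; cpds up to 1 mM final, ~15 min preinc. Substrate Ac-VKTGKR-AMC 30 microM final. RT, dark, 25 min; FI ex 355/em 460; normalized to no-enzyme/no-inhibitor ctrls.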

For assay [9], the system named is Zika virus NS2B-NS3 protease (linked construct). Briefly: 384 well plate NINDS Rhodamine confirmatory qHTS for Zika virus inhibitors (AID 1347164). Further: potency means the concentration at half of the fitted maximal effect; nearly all actives have a fitted effect of over 65% in size. The settings on record: rhodamine-110 peptide substrate fluorescence; series mostly up to 100 µM. The procedure, abridged: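 Linked protease at a final 5 nM, 30 nM or 60 nM was preincubated ~15 min with compounds, then given 10 microM Ac-LKRR-Rhodamine 110. Fluorescence (ex 485/em 538 nm) after 25 min in the dark at room temperature.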

A short description of assay [10]: Vero cells viability qHTS for Zika virus inhibitors (AID 1347167). The settings on record: cytotoxicity counter-screen (Zika); series mostly up to 45.9 µM. The method in brief: (§1)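 Cells seeded at 2.5 x 10^5 cells/mL in DMEM with 4% FBS and attached overnight at 37 degrees C, then exposed to compound for 24 to 48 hours. Viability read as ATP content by CellTiter Glo luminescence.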

The nature of assay [11]: HepG2 cells viability qHTS for Zika virus inhibitors (AID 1347168). Further: potency means the concentration at half of the fitted maximal effect. The settings on record: Zika counter-screen; series mostly up to 45.9 µM. The method in brief:
as §1

Assay [12] in a line: Tertiary RLuc qRT-PCR qHTS assay for Zika virus inhibitors (AID 1347169). Further: top concentration of the series differs between compounds; nearly all actives have a fitted effect of over 55% in size. The settings on record: infected Vero cells, reporter luminescence, 48-72 h; series mostly up to 89.2 µM. The procedure, abridged:
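Vero cells (1,000 per well) plated overnight at 37 degrees C, treated with compound in DMSO, then infected with recombinant ZIKV-RLuc (Cambodian) at MOI 1-2 for 48-72 hrs. Live-cell Renilla luciferase substrate added; luminescence read after 1-1.5 hrs.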

In assay [13] the target is Calcium and integrin-binding protein 1 (Homo sapiens) (UniProt Q99828). Briefly: Confirmatory qHTS for Identification of Calcium Integrin Binding Protein 1 (CIB1) Competitor (AID 1508617). Further: nearly all actives have a fitted effect of over 65% in size. The settings on record: CIB1 binding competition assay, biochemical qHTS; series mostly up to 114 µM. The method in brief: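 Compounds at up to 114 uM final met 1 uM GST-tagged CIB1 for 15 min at room temperature (HEPES pH 7.4, 5 mM CaCl2). FITC-labelled alphaIIb peptide, 100 nM, added; polarization read after 15 min more.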
Chain of Calcium and integrin-binding protein 1 (Homo sapiens) (Q99828 whole entry, looked up): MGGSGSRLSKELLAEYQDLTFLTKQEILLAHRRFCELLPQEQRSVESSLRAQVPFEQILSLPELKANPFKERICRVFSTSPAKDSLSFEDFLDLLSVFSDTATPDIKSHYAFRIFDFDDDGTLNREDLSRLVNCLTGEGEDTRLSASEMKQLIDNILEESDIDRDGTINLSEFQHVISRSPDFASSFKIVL

Chain of Protein phosphatase 1D (Homo sapiens) (O15297 whole entry, looked up): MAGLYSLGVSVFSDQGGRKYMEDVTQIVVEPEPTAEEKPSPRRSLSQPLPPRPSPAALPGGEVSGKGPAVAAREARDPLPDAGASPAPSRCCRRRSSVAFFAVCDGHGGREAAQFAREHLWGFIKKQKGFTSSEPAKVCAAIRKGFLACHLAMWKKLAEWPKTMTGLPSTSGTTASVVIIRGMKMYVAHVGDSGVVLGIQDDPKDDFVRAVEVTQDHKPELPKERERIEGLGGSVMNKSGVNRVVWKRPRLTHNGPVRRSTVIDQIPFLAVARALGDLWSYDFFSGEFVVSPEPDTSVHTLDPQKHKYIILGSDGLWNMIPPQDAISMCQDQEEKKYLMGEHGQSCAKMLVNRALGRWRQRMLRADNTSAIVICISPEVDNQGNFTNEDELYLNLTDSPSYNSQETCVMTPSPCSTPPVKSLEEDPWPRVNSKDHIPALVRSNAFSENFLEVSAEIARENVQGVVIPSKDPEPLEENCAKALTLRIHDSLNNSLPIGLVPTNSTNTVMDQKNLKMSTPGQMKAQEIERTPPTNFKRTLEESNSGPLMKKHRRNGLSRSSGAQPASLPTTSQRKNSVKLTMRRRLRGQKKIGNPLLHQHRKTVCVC

For the compound `Nc1nc(NCCNc2ncc(-n3ccnc3)c(-c3ccc(Cl)cc3Cl)n2)ccc1[N+](=O)[O-]`, the Potency entry in assay [1] is “inactive”. For the same compound, in assay [2], the Potency is 14.7 µM (active).

For `O=C(c1cncc(Br)c1)N1CCC(N2CCCC2)CC1`, the Potency entry in assay [1] and in [2] was “inactive” each time.

As for `CC(=O)SC[C@@H](C)C(=O)N1CCC[C@H]1C(=O)N[C@@H](Cc1ccccc1)C(=O)O`, the result in assay [3], in [5] and in assay [6] was inactive. Moreover, the Potency result in assay [2] and in assay [4] was “inactive” each time.

As for `CC(C)c1ccccc1Cc1cc(C(=O)Nc2ccc(S(=O)(=O)c3ccccc3C(C)(C)C)cc2)c(O)c(O)c1O`, the Potency is 90.3 µM (active) in assay [7], 2.24 µM (active) in [8] and 1.58 µM (active) in assay [9]. The Potency result in assay [10], in [11] and in assay [12] was “inactive” throughout.

`CC(C)c1noc(N2CCC(COc3ccc(-c4ccc(S(C)(=O)=O)cc4)nc3)CC2)n1`: the Potency result in [1] and in assay [2] was “inactive” throughout.

As for `CCCn1c(=O)c2[nH]c(-c3cnn(Cc4cccc(C(F)(F)F)c4)c3)nc2n(CC)c1=O`, the Potency entry in assay [1] and in assay [2] was “inactive” throughout.

Turning to `Cc1c(Cn2c(C)nc3c(C(=O)O)cc(N4CCOCC4)cc32)cccc1C(F)(F)F`, the Potency entry in assay [1] and in assay [2] was “inactive” throughout.

Consider `CCS(=O)(=O)c1cccc(-c2cc(C(=O)NC3CCN(C)CC3)c(C)c3[nH]c4ncc(C)cc4c23)c1`, for which the Potency entry in [1], in assay [7] and in assay [10] was “inactive” throughout. Besides, the Potency in assay [11] was 20.8 µM (active); in [2], 1.86 µM (active).

`CNC(=O)c1nn(C)c2c1C(C)(C)Cc1cnc(Nc3ccc(N4CCN(C)CC4)cc3)nc1-2`: the Potency result in assay [1] is “inactive”. Further, the Potency in assay [2] is 5.23 µM (active).

With `Cc1cc(Nc2ncnc3ccc(-c4ccc(CNCCS(C)(=O)=O)o4)cc23)ccc1Oc1ccn2ncnc2c1`, the Potency result in [1] and in assay [2] was “inactive” in each case.

As for `CNC(=O)c1c(F)cccc1Nc1nc(Nc2cc3c(cc2OC)CCN3C(=O)CN(C)C)nc2[nH]ccc12`, in [1], the Potency entry was “inactive”. Further, in assay [2], the Potency was 7.39 µM (active).

Take `CC(C)(O)CCc1ccc(OCc2cc(-c3cccc(OC(F)F)c3)c3ncccc3c2)cc1`: the Potency result in assay [1] and in assay [13] was “inactive” throughout.

For `C[C@]12CC[C@H](O)CC1=CCC1C2CC[C@]2(C)C(n3cnc4ccccc43)=CCC12` (stereo not given in full), the Potency result in [2] is “inactive”.

For the compound `Cc1cc(N2CCOCC2)cc2[nH]c(-c3c(NC[C@@H](O)c4cccc(Cl)c4)cc[nH]c3=O)nc12`, the Potency entry in assay [1], in [8] and in assay [10] was “inactive” throughout. The Potency in assay [7] was 44 µM (active).

In the case of `Clc1ccc2ncc(-c3cccc(NC4CNC4)n3)n2c1`, the Potency entry in [1] and in [2] was “inactive” throughout.

Regarding `COc1cc(-c2nn(C3CCC(N4CCN(C(C)=O)CC4)CC3)c3ncnc(N)c23)ccc1NC(=O)c1cc2ccccc2n1C` (stereo not given), the Potency result in assay [1] and in [2] was “inactive” in each case.

As for `CCCNC(=O)Nc1ccc(Oc2ncnc3cc(OC)c(OC)cc23)cc1Cl`, the Potency result in [1] and in assay [2] was “inactive” throughout.

`NC(=O)c1cccc2cn(-c3ccc([C@@H]4CCCNC4)cc3)nc12`: the Potency result in assay [1] and in assay [2] was “inactive” throughout.

Take `OCc1ccc(-c2ccc(-c3ccc(CO)s3)o2)s1`: the Potency entry in [1] and in assay [13] was “inactive” throughout. In addition, the Potency in assay [2] was 33 µM (active).

`Cc1nc2ccc(CN(C)c3ccc(C(=O)N[C@@H](CCC(=O)O)C(=O)O)s3)cc2c(=O)[nH]1`: the compound was classed as inactive in assay [3], in assay [5] and in [6]. Besides, the Potency entry in assay [2] and in assay [4] was “inactive” throughout.

For the compound `Cc1cn(-c2cc(NC(=O)c3ccc(C)c(Nc4nccc(-c5cccnc5)n4)c3)cc(C(F)(F)F)c2)cn1`, the Potency result in assay [1] and in assay [2] was “inactive” throughout.

For `O=C(O)c1ccc2c(c1)nc(Nc1cccc(Cl)c1)c1ccncc12`, the Potency in assay [2] is 16.5 µM (active).

With `C#Cc1cccc(Nc2ncnc3cc(OC)c(OCCCCCCC(=O)NO)cc23)c1`, the Potency result in assay [1] was “inactive”. Also, the Potency in [2] is 1.65 µM (active).

With `CCCCCCCCCC(=O)N[C@@H](Cc1c[nH]c2ccccc12)C(=O)N[C@H](CC(N)=O)C(=O)N[C@@H](CC(=O)O)C(=O)N[C@@H]1C(=O)NCC(=O)N[C@@H](CCCN)C(=O)N[C@@H](CC(=O)O)C(=O)N[C@H](C)C(=O)N[C@@H](CC(=O)O)C(=O)NCC(=O)N[C@H](CO)C(=O)N[C@@H]([C@@H](C)CC(=O)O)C(=O)N[C@@H](CC(=O)c2ccccc2N)C(=O)O[C@@H]1C`, the Potency result in assay [1] and in assay [2] was “inactive” throughout.

On to `Cc1c(NC(=O)OC[C@@H]2COCCN2)cn2ncnc(Nc3ccc4c(cnn4Cc4cccc(F)c4)c3)c12`, for which the Potency result in [1] and in [2] was “inactive” each time.

Turning to `COc1cc(C(=O)NS(=O)(=O)c2ccccc2C)ccc1Cc1cn(C)c2ccc(NC(=O)OC3CCCC3)cc12`, the Potency is 1.56 µM (active) in assay [7], 141 µM (active) in assay [8], 28.2 µM (active) in assay [9] and 15.8 µM (active) in [4]. The Potency entry in assay [10], in assay [11] and in [2] was “inactive” each time. Further, the result in [3] and in [6] was inactive.

With `CC(C)(C)c1cc(NC(=O)Nc2ccc(-c3cn4c(n3)sc3cc(OCCN5CCOCC5)ccc34)cc2)no1`, the Potency entry in [1] and in [2] was “inactive” each time.
